Screening data (PubChem BioAssay)
A selection: hits, their analogues and other compounds. The true share with any hit is near 4.3%.
Giardia killer = Small Molecules that selectively kill Giardia lamblia: qHTS; activity change, % at 7.66 µM, hits read low; actives 0.15% (n = 340,000); AID 540267, 2011; Giardia lamblia trophozoite viability; in the data active means activity change below about -80%; inconclusive means between about -30% and that limit;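 further: parasites exposed to compound for two days anaerobically before the ATP read; on the % scale 0 is the no-effect control and ±100 the full control effect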
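Viability, read as ATP luminescence: trophozoites at 100 cells/well, compound added, 48 hrs anaerobic at 37 deg C, then 15-30 min room-temperature development before reading.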
MCF10A rereplic = A quantitative high throughput screen for small molecules that induce DNA re-replication in MCF 10a normal breast cells. Potency, µM (titrated, usually from 46.1 µM), for inactives: at the top dose activity, positive = re-replication, hits mostly activators. MCF 10A DNA re-replication, Hoechst nuclear intensity, 48 h. actives 2.9% (n = 350,000); further: potency means the concentration at half of the fitted maximal effect; % of control where 0% means no effect; nearly all actives have a fitted effect of over 50% in size
SW480 rereplic = A quantitative high throughput screen for small molecules that induce DNA re-replication in SW480 colon adenocarcinoma cells; SW480 DNA re-replication, Hoechst DNA content imaging, 48 h; Potency, µM (top dose mostly 46.1 µM), inactives show at the highest dose re-replication activation, actives largely listed as activators; actives 1.8% (n = 340,000); further: potency means the concentration at half of the fitted maximal effect; % of control where 0% means no effect; nearly all actives have a fitted effect of over 55% in size
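Treated cells incubate 48 hr (37 C, 5% CO2), are stained 40 min with Hoechst, and nuclear fluorescence is enumerated; a rise in nuclei with high DNA signal marks re-replication.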
uPA generation = qHTS for Inhibitors of Cell Surface uPA Generation; actives 0.31% (n = 330,000); Potency, µM (highest dose often 38.3 µM), without a hit: at the top dose activity change, negative = inhibition, usual class: inhibitors; AID 540303, 2011; cell surface uPA generation assay, qHTS; active means well fitted inhibition curve with a large enough effect; inconclusive means small, poorly fitted or top-dose-only effect; inactive means no such curve, though single readings can be large or run the other way; tested in mouse RAW 264.7 cells; further: potency means the concentration at half of the fitted maximal effect; on the % scale 0 is the no-effect control and ±100 the full control effect; nearly all actives have a fitted effect of over 55% in size
Active calls of the source: *; ? = inconclusive; . = no result given; [ ] = remark or other dose. Unless noted, the call rests on the fitted dose curve; in most records, active means well fitted activation curve with a large enough effect; inconclusive means small, poorly fitted or top-dose-only effect; inactive means no such curve, though single readings can be large or run the other way.

SMILES	Giardia killer	MCF10A rereplic	SW480 rereplic	uPA generation
Cc1nn(Cc2ccccc2)c(C)c1NC(=O)c1cc(-c2ccc3c(c2)OCO3)on1	-16	9.2µM*	0%	.
COc1cccc(CN(C)C(=O)CCN(c2ccccc2)S(=O)(=O)c2ccc(C)cc2)c1OC	-12	-6%	-4%	-3%
O=C(c1ccc2c(c1)[nH]c(=S)n1c3ccccc3nc21)N1CCN(c2ncccn2)CC1	-3	9.2µM*	-11%	2%
COc1ccccc1C(=O)NC(=O)OCCn1c(C)cnc1[N+](=O)[O-]	-82*	?	-4%	3%
COc1cc([N+](=O)[O-])ccc1NC(=S)NNC(=O)c1ccc2c(c1)OCO2	-28	-1%	?	-20%
CC(C)Sc1nnc2c3ccccc3n(C)c2n1	18	.	.	.
Cc1csc(NC(=O)c2ccc(COc3ccccc3)o2)n1	-7	?	28%	-1%
CN(Cc1cc(Br)cc(Br)c1N)C1CCCCC1	.	27µM*	?	.
Cc1ccccc1-n1c(C)n[nH]c1=S	-5	9.2µM*	15µM*	11%
Cc1ccc2nc(-c3ccccc3)cn2c1	?	-4%	-17%	-14%
COc1c(O)c(=O)n2c3ccccc3c3ccnc1c32	10	10%	-6%	-21%
O=C(O)c1ccc(N/N=C/C2=Cc3ccccc3OC2)cc1	3	15µM*	?	6%
CCN1CCc2c(sc(NC(=O)c3ccc(S(=O)(=O)N4CCOCC4)cc3)c2C(=O)OC)C1	1	15µM*	?	-5%
Cc1ccccc1-n1c2nc(=O)n(C)c(=O)c-2cc2ccccc21	2	21µM*	18µM*	-3%
COc1ccc2oc(C(=O)N3CCCc4ccccc43)c(C)c2c1	-5	6%	0%	-2%
CCc1nnc(NS(=O)(=O)c2ccc(N/C=C\C(=O)c3ccc(C)cc3)cc2)s1	21	?	-1%	-5%
CCOc1ccccc1/C=N/n1c(C2CCCCC2)n[nH]c1=S	8	26µM*	6%	-2%
Cc1nc2ccccn2c1-c1csc(Nc2ccc(C(=O)O)cc2)n1	-6	12µM*	12µM*	-17%
CC1CC2(C)Oc3ccccc3CC2C(C)C1CNCCCN(C)C (stereo unspecified)	-1	7.3µM*	5.2µM*	-15%
COc1cc(/C=C(\C#N)c2nnc(N3CCOCC3)n2-c2ccccc2)ccc1O	24	1%	6.5µM*	5%
c1ccc(-c2noc(-c3ccc4ccccc4c3)n2)nc1	-93*	17%	-16%	-14%
Cc1ccc(S(=O)(=O)NCc2ccc(C(=O)NC3CCC(O)CC3)cc2)cc1C (stereo unspecified)	-2	?	12%	-9%
N#Cc1sc2nc(-c3cccs3)cc(-c3ccccc3)c2c1N	-16	3%	-5%	-2%
O=C(O)C1CCCCC1C(=O)Nc1ccc(S(=O)(=O)N2CCOCC2)cc1 (stereo unspecified)	7	1%	-2%	2%
CCOC(=O)N1CCN(S(=O)(=O)c2ccc(C(=O)Nc3nc4ccccc4s3)cc2)CC1	12	6%	-3%	3%
SMILES	Giardia killer	MCF10A rereplic	SW480 rereplic	uPA generation
COc1cc2c(cc1OC)CN(C(=O)c1ccc([N+](=O)[O-])o1)CC2	?	?	6.5µM*	-2%
CS(=O)(=O)c1ccc([C@@H](O)[C@@H](COC(=O)CN)NC(=O)C(Cl)Cl)cc1	.	-1%	-3%	.
Cc1cccc(-n2c(N)c(-c3nc4ccccc4n3C)c3nc4ccccc4nc32)c1	-18	?	5.8µM*	-1%
CC1CCN(C(=O)COC(=O)c2ccc(Br)o2)CC1	22	-5%	1%	.
COc1ccccc1NC(=O)COc1ccc(/C=N/NC(=O)CSCc2cc(C)cc(C)c2)cc1	5	18µM*	-3%	2%
CCOC(=O)CSCc1cn2cc(Cl)ccc2n1	-21	1%	-2%	4%
CC(=O)c1c(C(C)=O)c(C)n(Cc2ccccc2)c1C	-3	29%	-7%	4%
CC12CCC(C(=O)NNc3ccccc3)(C(=O)C1=O)C2(C)C (stereo unspecified)	-3	16µM*	-1%	7%
CN1C/C(=C/c2ccccc2[N+](=O)[O-])C(=O)/C(=C\c2ccccc2[N+](=O)[O-])C1	14	1.8µM*	1.2µM*	-4%
O=C(CCN1CCN(C(c2ccccc2)c2ccccc2)CC1)N/N=C/c1ccc(O)cc1O	-4	18%	13%	-7%
CN(Cc1cnn(Cc2ccccc2)c1)C(=O)c1cccc(S(=O)(=O)N2CCOCC2)c1	0	?	18µM*	6.3µM*
O=C(Nc1cccc(Cl)c1N1CCCC1)c1ccc([N+](=O)[O-])o1	-10	?	?	-3%
CCCOc1ccc(Br)cc1CSC(=N)N	-20	7%	-13%	5.6µM*
O=C(CNC(=O)C1CCCCC1)OCC(=O)c1ccccc1	9	.	.	.
CC1CCC(NC(=O)COC(=O)C2=NN(c3ccccc3)C(=O)CC2)CC1 (stereo unspecified)	7	-6%	-15%	8%
O=C(Nc1cccc([N+](=O)[O-])c1)NC1CCCCCCC1	-4	?	?	-3%
CN(CC(=O)Nc1ccccc1Br)C(=O)c1sccc1-c1ccccc1	-19	9%	1%	-13%
O=C(CCl)Nc1ccc(N2CCCCCC2)cc1	-16	15µM*	21µM*	-15%
CC1CCc2nc(NC(=O)CN3CCN(Cc4ccc5c(c4)OCO5)CC3)sc2C1 (stereo unspecified)	-15	13µM*	2%	-9%
CCCn1c(=N)c(S(=O)(=O)c2ccc(F)cc2)cc2c(=O)n3ccccc3nc21	6	?	?	-8%
CCc1ccc(C(O)(c2ccccc2OC)C(CN2CCOCC2)c2ccccc2)cc1 (stereo unspecified)	11	17%[9.22 µM]	14%	4%
O=C(NC1CC1)c1ccc(S(=O)(=O)NCC2CCCCC2)cc1	-2	5.8µM*	0%	-6%
CN(C(=O)CSc1nncc2ccccc12)c1ccccc1	1	11%	0%	-4%
Cc1csc(NC(=O)CCCC(=O)O)c1-c1nc2ccccc2s1	5	11%	15µM*	1%
O=C(CC(Sc1ccc(Br)cc1)C(=O)O)c1ccc(F)cc1 (stereo unspecified)	37	23µM*	?	-2%
